# A number with no mark means an inactive call. Results filed as inconclusive are left out. Some compounds were tested as several samples or in several runs, with calls that do not always agree. Active and inactive are the calls of the source. Unless noted, the call rests on the fitted dose curve; in most records, active means well fitted curve in the direction sought with a large enough effect; inconclusive means small, poorly fitted or top-dose-only effect, or another doubt; inactive means no such curve, though single readings can be large; an effect the other way counts as inactive or inconclusive.
# Legend:
# [1] = test system: Tov-21-G; experiment: Primary qHTS to identify gynecologic anti-cancer compounds using libraries of approved drugs and bioactive compounds (AID 1345084); conditions: Gynecologic cancer cell panel viability, ATPlite luminescence, 48 h; series mostly up to 57.5 µM; further: nearly all actives have a fitted effect of over 55% in size; further: potency means the concentration at half of the fitted maximal effect; on activity change, negative = cytotoxicity: on the % scale 0 is the no-effect control and ±100 the full control effect
# In short: (§1)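 Five-point cytotoxicity, 48 h drug exposure at 37 C, 5% CO2, on cells seeded 16 h beforehand. ATP content read by ATPlite luminescence.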
# [2] = test system: Tov112D; experiment: as above; conditions: Gynecologic cancer cell panel viability, ATPlite luminescence, 48 h; series mostly up to 57.5 µM
# In short: as §1
# [3] = Drug repurposing screens with cells derived from glioblastoma tumor samples (AID 1345199); conditions: GBM patient neurospheres viability, ATP luminescence, 48 h; further: nearly all actives have a fitted effect of over 40% in size; further: potency means the concentration at half of the fitted maximal effect; on activity, negative = cell killing: on the % scale 0 is the no-effect control and ±100 the full control effect
# In short: (§2)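 Four patient lines of CD133+ GBM neurospheres were screened at several concentrations; hits were retested in those lines plus three slower-growing GBM lines, using 48-hour treatment and ATP-based viability.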
# [4] = test system: astro; experiment: as above; conditions: viability, ATP luminescence, 48 h; series mostly up to 45.9 µM
# In short: as §2
# [5] = target: Nuclear receptor subfamily 1 group I member 2 (Rattus norvegicus) (UniProt Q9R1A7); experiment: qHTS assay for small molecule activators of the rat pregnane X receptor (rPXR) signaling pathway (AID 651751; call rule not given here; further: 0% is about no effect); conditions: rPXR reporter cells, luciferase (One-Glo), 24 h
# [6] = qHTS assay for small molecule activators of the human pregnane X receptor (PXR) signaling pathway (AID 720659; call rule not given here; further: 0% is about no effect)
# [7] = at 45.9 µM (top of the series), tumour line B
# [8] = at 45.9 µM (top of the series), tumour line D
# [9] = at 46.1 µM (top of the series), tumour line C
# [10] = at 91.6 µM (top of the series), tumour line B
# [11] = at 99.2 µM (top of the series), tumour line C
# [12] = at 46 µM (top of the series), tumour line A
# [13] = at 20 µM (top of the series), tumour line C
# [14] = at 21.2 µM (top of the series), tumour line B
# [15] = at 21.2 µM (top of the series), tumour line D
# Sequence of Nuclear receptor subfamily 1 group I member 2 (Rattus norvegicus) (Q9R1A7 whole entry, looked up): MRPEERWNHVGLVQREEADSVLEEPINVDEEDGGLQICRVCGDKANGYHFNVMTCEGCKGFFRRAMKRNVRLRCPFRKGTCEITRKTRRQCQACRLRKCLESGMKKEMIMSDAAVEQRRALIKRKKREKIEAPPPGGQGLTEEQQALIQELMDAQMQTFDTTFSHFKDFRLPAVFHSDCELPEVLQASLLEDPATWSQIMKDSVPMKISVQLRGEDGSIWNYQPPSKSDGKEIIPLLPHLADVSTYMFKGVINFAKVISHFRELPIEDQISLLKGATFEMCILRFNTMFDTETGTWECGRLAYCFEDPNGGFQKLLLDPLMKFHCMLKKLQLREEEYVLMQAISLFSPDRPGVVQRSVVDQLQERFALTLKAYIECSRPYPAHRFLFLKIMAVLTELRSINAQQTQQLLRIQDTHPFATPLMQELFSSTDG
compound,measurement,setting,value
COc1cc2c(cc1OC)[C@@]13CCN4CC5=CCO[C@H]6CC(=O)N2[C@H]1[C@H]6[C@H]5C[C@H]43,Potency,[1],inactive
same,Potency,[2],inactive
same,"activity, negative = cell killing",[3]; [7],-6.02%
same,"activity, negative = cell killing",[3]; [8],-3.06%
same,"activity, negative = cell killing",[3]; [9],1.45%
same,Potency,[3]; tumour line A,0.0794 µM (active)
same,Potency,[4],inactive
COC(=O)C12C(=O)C(C)(O)C(=O)C1(C)C(C)=CC1C34CCC(OC3=O)C(C)(CO)C4CCC12C (stereo unspecified),Potency,[1],inactive
same,Potency,[2],inactive
C[C@]12CC[C@@H](O)C[C@H]1CC[C@@H]1[C@@H]2CC[C@]2(C)C(=O)CC[C@@H]12,Potency,[1],inactive
same,Potency,[2],inactive
COC1CC(OC2CCC3(C)C(=CCC4C3CCC3(C)C(C(C)OC5OC(COC6OC(CO)C(O)C(O)C6O)C(O)C(O)C5O)CCC43O)C2)OC(C)C1OC1OC(C)C(O)C(OC)C1O (stereo unspecified),"activity change, negative = cytotoxicity",[1],6.16% [at 11.6 µM]
same,"activity change, negative = cytotoxicity",[2],-0.166% [at 11.6 µM]
CCCSP(=O)(OCC)SCCC,Potency,[1],inactive
same,Potency,[2],inactive
same,"activity, negative = cell killing","[3]; at 91.6 µM (top of the series), tumour line A",-29.2%
same,"activity, negative = cell killing",[3]; [10],-4.25%
same,"activity, negative = cell killing","[3]; at 91.6 µM (top of the series), tumour line D",-15.9%
same,"activity, negative = cell killing",[3]; [11],13.9%
same,Potency,[4],inactive
same,max response,[5],5.9%
CCN1C[C@]2(COC)[C@H](O)C[C@H](OC)[C@]34[C@@H]5C[C@]6(O)[C@H](OC(=O)c7ccccc7)[C@@H]5[C@@](O)([C@H]([C@H](OC)[C@H]23)[C@@H]14)[C@@H](O)[C@@H]6OC,Potency,[1],inactive
same,Potency,[2],inactive
CC(C)[C@@]1(NC(=O)[C@@H]2C[C@@H]3c4cccc5[nH]cc(c45)C[C@H]3N(C)C2)O[C@@]2(O)[C@@H]3CCCN3C(=O)[C@H](Cc3ccccc3)N2C1=O,"activity, negative = cell killing",[3]; [9],9.68%
same,Potency,[3]; tumour line A,3.16 µM (active)
Cn1ncnc1COc1nn2c(-c3c(F)cccc3F)nnc2cc1C1CCC1,Potency,[1],inactive
same,Potency,[2],inactive
CO[C@@H]1[C@H](O)[C@@H](O[C@@H]2C[C@H]3CC[C@@H]4C(CC[C@]5(C)[C@@H](C6=CC(=O)OC6)CC[C@]45O)[C@@]3(C)[C@H](O)C2)O[C@H](C)[C@@H]1O[C@@H]1O[C@H](CO)[C@@H](O)[C@H](O)[C@H]1O (stereo partly specified),Potency,[1],0.199 µM (active)
same,Potency,[2],0.1 µM (active)
CC1=C2C[C@H]3[C@@H](CC=C4C[C@@H](O)CC[C@@]43C)[C@@H]2CC[C@]12O[C@@H]1C[C@H](C)CN[C@H]1[C@H]2C,Potency,[1],inactive
same,Potency,[2],inactive
COC1=CC(=O)O[C@@H](/C=C/c2ccccc2)C1,Potency,[1],inactive
same,Potency,[2],inactive
same,outcome,[6],inactive
COC1=CC(=O)O[C@@H](CCc2ccccc2)C1,Potency,[1],inactive
same,Potency,[2],inactive
Cc1cn(C[C@H](N)C(=O)O)c(=O)n(Cc2cc(-c3ccccc3)sc2C(=O)O)c1=O,Potency,[1],inactive
same,Potency,[2],inactive
CCOc1ccc2c3c1O[C@H]1[C@@H](O)C=C[C@H]4[C@@H](C2)N(C)CC[C@@]341,"activity, negative = cell killing",[3]; [7],-22.9%
CC(=O)[C@H]1CC[C@H]2[C@@H]3CC[C@@H]4C[C@H](O)CC[C@]4(C)[C@H]3CC[C@]12C,"activity, negative = cell killing",[3]; [7],-17.7%
same,Potency,[3]; tumour line D,17.8 µM (active)
CC1=CC2/C=C(\C)CCC(O)C3OC(C)(C)OC3CC(=O)OC23C(=O)NC(CC(C)C)C3C1C (stereo unspecified),Potency,[1],inactive
same,Potency,[2],inactive
CCC(C)(C#N)O[C@@H]1O[C@H](CO)[C@@H](O)[C@H](O)[C@H]1O (stereo partly specified),Potency,[1],inactive
same,Potency,[2],inactive
FC(F)OC(F)(F)C(F)Cl (stereo unspecified),"activity, negative = cell killing",[3]; [7],-9.16%
same,"activity, negative = cell killing",[3]; [8],6%
same,"activity, negative = cell killing",[3]; [12],-21%
same,"activity, negative = cell killing",[3]; [9],-2.93%
same,Potency,[4],inactive
COC1=CC=C2[C@H]3Cc4ccc(OC)c5c4[C@@]2(CCN3C)[C@H]1O5,"activity, negative = cell killing",[3]; [13],-9.82%
same,"activity, negative = cell killing",[3]; [14],-2.9%
same,"activity, negative = cell killing",[3]; [15],-4.5%
same,"activity, negative = cell killing",[3]; [10],-4.24%
same,"activity, negative = cell killing",[3]; [11],12%
same,Potency,[3]; tumour line A,35.5 µM (active)
same,Potency,[3]; tumour line D,35.5 µM (active)
same,Potency,[4],inactive
ClC1C(Cl)C(Cl)C(Cl)C(Cl)C1Cl (stereo unspecified),"activity, negative = cell killing",[3]; [7],-3.31%
same,"activity, negative = cell killing",[3]; [8],-6.39%
same,"activity, negative = cell killing",[3]; [12],-20.5%
same,"activity, negative = cell killing",[3]; [9],-11%
same,Potency,[4],inactive
C[N+]1([O-])[C@@H]2CC[C@H]1CC(OC(=O)C(CO)c1ccccc1)C2 (stereo partly specified),"activity, negative = cell killing",[3]; [13],-19.4%
same,"activity, negative = cell killing",[3]; [14],-4.66%
same,"activity, negative = cell killing",[3]; [15],-20.9%
same,"activity, negative = cell killing","[3]; at 21.3 µM (top of the series), tumour line A",-44.8%
same,"activity, negative = cell killing",[3]; [7],-7.07%
same,"activity, negative = cell killing",[3]; [8],8.25%
same,"activity, negative = cell killing",[3]; [9],21.1%
same,Potency,[4],inactive

# From PubChem BioAssay (NCATS)
